# Bioassay records deposited in PubChem by National Center for Advancing Translational Sciences (NCATS).
# Compounds with a hit are over-represented: about 2.8% of the library has one in this group of screens.
# Pol eta inh-1 – DNA polymerase eta (human) inhibition | Potency, µM (top dose mostly 114 µM), for the others: at the top dose activity change, negative = inhibition, usual class: inhibitors | 390,000 compounds, 1.2% hits | Q9Y253 | recombinant Pol eta, fluorescent DNA replication assay; also: potency is read from the fitted curve at half-maximal effect; % is scaled to controls: 0 for no effect and ±100 for the full control effect
#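 Fluorescent replication assay: 50 nM final substrate added after a 15 min room-temperature compound preincubation with 10 nM enzyme. Signal taken at 0 min and again at 10 min.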
# WRN helicase inh – blocks human WRN helicase; Q14191; Potency, µM (doses to about 114 µM), without a hit: at the top dose activity change, negative = inhibition, most hits filed as inhibitors; 360,000 compounds, 0.46% hits; WRN helicase unwinding, fluorescent forked duplex, kinetic; also: potency is read from the fitted curve at half-maximal effect; % is scaled to controls: 0 for no effect and ±100 for the full control effect; nearly all actives have a fitted effect of over 55% in size
#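 Enzyme (20 nM final) and test compound sit together 15 min at room temperature before substrate addition. Substrate is a single-forked duplex oligonucleotide (100 nM) labelled with fluorophore and quencher, with 2 mM ATP; helicase unwinding raises red fluorescence, read kinetically.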
# Pol beta inh-1 – blocks human DNA polymerase beta activity. P06746. Potency, µM (titrated, usually from 114 µM), without a hit: top-dose activity change, negative = inhibition, actives largely listed as inhibitors. 340,000 compounds, 1.3% hits. Pol beta primer extension/strand displacement, fluorescence kinetic. AID 485314; also: potency is read from the fitted curve at half-maximal effect; % is scaled to controls: 0 for no effect and ±100 for the full control effect
#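 Pol beta (10 nM) and compounds were preincubated 15 min at room temperature, then 50 nM substrate (final) started primer extension/strand displacement. Reads were taken at 0 and 10 min; concentration-response data were fitted to a four-parameter Hill equation.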
# Pol iota inh – DNA polymerase iota (human) inhibition. Pol iota fluorescent replication assay, 10 min. AID 588590. 390,000 compounds, 1% hits. Potency, µM (doses to about 115 µM), inactives show at the top dose activity, negative = inhibition, actives largely listed as inhibitors; also: potency is read from the fitted curve at half-maximal effect
#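 Pol iota at 10 nM preincubated 15 min with compounds at room temperature; reaction started with fluorescent substrate, 50 nM final. Fluorescence read kinetically at 0 and 10 min; buffer-only wells as negative control.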
# Pol kappa inh-1 – blocks human DNA polymerase kappa activity; Q9UBT6; purified Pol kappa, fluorescent DNA synthesis assay, 10 min; Potency, µM (titrated, usually from 107 µM), for the others: top-dose activity, negative = inhibition, most hits filed as inhibitors; 400,000 compounds, 0.53% hits; AID 588579; also: potency is read from the fitted curve at half-maximal effect; % is scaled to controls: 0 for no effect and ±100 for the full control effect
#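 Kinetic fluorescence screen: compound preincubated 15 min RT with 10 nM enzyme; 50 nM substrate (final) initiates; reads at 0/10 min.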
# PI5P4K alpha inh – PI5P4K alpha (human) kinase inhibition; PI5P4Kalpha enzyme, ADP-Glo luminescence, 60 min; stronger effect = lower value; 330,000 compounds, 1.2% hits; max response, %; AID 652105; P48426; active = max response of -50% or lower; inconclusive = between -30% and -50%; inactive = -30% or higher; also: value at the top dose of about 77 µM; % is scaled to controls: 0 for no effect and ±100 for the full control effect
# Target sequence (P48426 whole entry, looked up): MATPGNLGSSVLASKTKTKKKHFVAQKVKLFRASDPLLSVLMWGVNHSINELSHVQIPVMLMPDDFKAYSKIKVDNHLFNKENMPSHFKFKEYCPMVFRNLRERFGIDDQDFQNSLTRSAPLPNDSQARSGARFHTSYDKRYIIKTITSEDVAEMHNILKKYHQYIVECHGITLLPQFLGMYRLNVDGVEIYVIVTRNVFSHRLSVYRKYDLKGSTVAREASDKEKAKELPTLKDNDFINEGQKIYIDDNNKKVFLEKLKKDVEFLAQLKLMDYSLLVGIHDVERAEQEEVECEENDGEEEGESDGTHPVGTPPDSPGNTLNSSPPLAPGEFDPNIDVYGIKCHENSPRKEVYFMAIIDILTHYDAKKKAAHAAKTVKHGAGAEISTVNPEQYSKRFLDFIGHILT
#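 Enzyme plus substrate dispensed, test compounds pinned in, then ATP (5 microM final) added. After 60 min at RT, ADP-Glo reagent 1 for 45 min and reagent 2 for 30 min preceded luminescence imaging.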
# Pol beta inh-2 – Validate hits inhibiting human DNA polymerase beta; shares compounds with Pol beta inh-1; Pol beta primer extension/strand displacement, fluorescence kinetic; Potency, µM, hits mostly inhibitors; 250 compounds, 87% hits; calls by dose curve; also: potency is read from the fitted curve at half-maximal effect
# Klenow inh – counter-screen for DNA polymerase beta inhibitors: Klenow fragment inhibition; shares compounds with Pol beta inh-1; Klenow exo- polymerase counter-screen, fluorescent DNA substrate; activity change, negative = inhibition, % at 57.1 µM; 250 tested, under 10 active
# HIV RT inh – inhibits HIV-1 reverse transcriptase in counter-screen; shares compounds with Pol beta inh-1; HIV-1 RT polymerase activity, counter-screen; activity % (negative = inhibition, positive = activation), % at 57.1 µM; 250 tested, under 10 active; AID 540301
# POLB valid – DNA polymerase beta inhibition, radiolabeled validation; shares compounds with Pol beta inh-1; radiolabeled primer extension gel assay, phosphorimager; inhibition, % at 10 µM; 110 compounds, 91% hits; AID 540325;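 active = inhibition at 10 µM of 30% or more; inconclusive = no clear call, values can overlap the other calls; inactive = inhibition at 10 µM under 30%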
# PGK validate – validation of Trypanosoma brucei phosphoglycerate kinase inhibitors. shares compounds with Pol kappa inh-1. TbPGK coupled GAPDH assay, Kinase-Glo luminescence. Potency, µM (highest dose often 57.5 µM), for inactives: at the top dose activity change, negative = inhibition, hits mostly inhibitors. 500 compounds, 79% hits. AID 686980; also: potency is read from the fitted curve at half-maximal effect; % is scaled to controls: 0 for no effect and ±100 for the full control effect; nearly all actives have a fitted effect of over 65% in size
# Pol iota confirm – Confirm cherry-picked inhibitors of human polymerase iota; shares compounds with Pol kappa inh-1; Pol iota primer extension, TAMRA/BHQ fluorescence; Potency, µM, hits mostly inhibitors; 1,500 compounds, 77% hits; AID 720496; also: potency is read from the fitted curve at half-maximal effect
# Pol kappa inh-2 – Pol kappa (human) inhibition, cherry-pick confirmation. shares compounds with Pol eta inh-1. purified Pol-kappa, fluorescent strand-displacement substrate. Potency, µM, usual class: inhibitors. 920 compounds, 76% hits. AID 720501; also: potency is read from the fitted curve at half-maximal effect
# Pol eta inh-2 – Pol eta (human) inhibition, cherry-pick confirmation | shares compounds with Pol eta inh-1 | Pol eta primer extension, TAMRA/BHQ fluorescence, 10 min | Potency, µM, actives largely listed as inhibitors | 2,600 compounds, 64% hits; also: potency is read from the fitted curve at half-maximal effect
# * marks the source's active call; other numbers are inactive results; ? = inconclusive; . = no result given; [ ] = remark or other dose. Unless noted, calls follow the shape of the dose curve; as a rule, active = well fitted curve in the direction sought with a large enough effect; inconclusive = small, poorly fitted or top-dose-only effect, or another doubt; inactive = no such curve, though single readings can be large; an effect the other way counts as inactive or inconclusive.
SMILES,Pol eta inh-1,WRN helicase inh,Pol beta inh-1,Pol iota inh,Pol kappa inh-1,PI5P4K alpha inh,Pol beta inh-2,Klenow inh,HIV RT inh,Pol iota confirm,Pol kappa inh-2,Pol eta inh-2,others
Cc1cccc(C)c1NC(=O)CN(C)C(=O)COc1cccc2c1OC(C)(C)C2,-16%,-4%,.,7%,8%,-2,.,.,.,.,.,.,
CCC1(CC)NC(=O)N(CC(=O)Nc2sc3c(c2C(N)=O)CCC3)C1=O,25µM*,?,16µM*,13µM*,?,-70*,28*,-20,-10,.,.,?,POLB valid=95*
CSc1ccccc1NC(=O)c1noc2c1CCC2,28µM*,?,10µM*,20µM*,?,.,32*,-10,3,67*,.,60*,POLB valid=93*
Cc1cccc2cc(C(c3nnnn3C(C)(C)C)N(Cc3ccco3)CC3CCCO3)c(=O)[nH]c12 (centres undefined),7.9µM*,1.7µM*,32µM*,16µM*,45µM*,-25,.,.,.,17*,.,19*,PGK validate=1.8µM*
O=C(N/N=C/c1coc2ccc(Cl)cc2c1=O)c1ccc(O)cc1,-8%,-1%,?,8%,-1%,-19,.,.,.,.,.,.,
CCC(C)(C)NC(=O)C(c1ccncc1)N(C(=O)Cn1nnc2ccccc21)c1cc2c(cc1C(C)=O)OCO2 (centres undefined),-16%,-17%,0%,13%,3%,7,.,.,.,.,.,.,
C=C(C)C(=O)Nc1cccc(C2=NOC3(C2)C[C@H](C(N)=O)N(C(=O)c2ccccc2)C3)c1 (some centres undefined),13µM*,-6%[11.6 µM],18µM*,50µM*,?,-28,28*,-32,-1,.,.,27*,POLB valid=86*;PGK validate=?
O=C(CSc1ccsc1[N+](=O)[O-])Nc1cc(F)ccc1F,7.1µM*,?,13µM*,?,25µM*,-94*,25*,-33,-5,67*,.,43*,POLB valid=99*;PGK validate=15µM*
O=C(CN1CCN(S(=O)(=O)c2ccc(F)cc2)CC1)c1ccc(O)c(O)c1,-6%,-3%,-30%,51%,-12%,-4,.,.,.,.,.,.,
CC1=C(C(=O)OCc2ccccc2)C(c2ccc(Br)cc2)NC(=O)N1CCCCCC(=O)O (centres undefined),1%,-4%,.,?,2%,-21,.,.,.,.,.,.,
COc1ccc(C2C3=C(Nc4ncnn42)c2ccccc2CCC3)cc1 (centres undefined),12%,-8%,19%,7%,-5%,.,.,.,.,.,.,.,
Cc1ccc(C(=O)Nc2ccc(S(=O)(=O)NC3=NCCCCC3)cc2)c(C)c1,-18%,-19%,.,58%,2%,2,.,.,.,.,.,.,
